# Experimental data published in PubChem BioAssay.
# Calls of active or inactive are those of the source. Unless noted, no rule for the calls is given here.
# Columns and labels:
# [1] = anti-His antibody binders, primary screen, artefact control for SMM control protein annotation, biochemical, small-molecule microarray, 635 nm fluorescence (AID 1128); conditions: anti-His Alexa647 antibody binding, higher = more signal;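 also: score merges feature fluorescence with signal-to-noise for each printed compound spot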
# [2] = system: Human papillomavirus type 1a E7 protein (residues 1-88); assay: HPV1a E7 small-molecule binders, primary screen, biochemical, small-molecule microarray, residues 1-88, 635 nm (AID 1129); conditions: small-molecule microarray binding, fluorescence 635 nm; higher = more signal
# [3] = target: Focal adhesion kinase 1 (Homo sapiens) (UniProt Q05397); assay: small-molecule microarray binders of FAK, primary screen, biochemical, 635/667 nm fluorescence, BSA, DTT (AID 1130); conditions: PTK2 binding, 635 nm fluorescence, higher = more signal;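 also: composite of spot emission at 667 nm and signal to noise over triplicate slides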
# Sequence of Focal adhesion kinase 1 (Homo sapiens) (Q05397 whole entry, looked up): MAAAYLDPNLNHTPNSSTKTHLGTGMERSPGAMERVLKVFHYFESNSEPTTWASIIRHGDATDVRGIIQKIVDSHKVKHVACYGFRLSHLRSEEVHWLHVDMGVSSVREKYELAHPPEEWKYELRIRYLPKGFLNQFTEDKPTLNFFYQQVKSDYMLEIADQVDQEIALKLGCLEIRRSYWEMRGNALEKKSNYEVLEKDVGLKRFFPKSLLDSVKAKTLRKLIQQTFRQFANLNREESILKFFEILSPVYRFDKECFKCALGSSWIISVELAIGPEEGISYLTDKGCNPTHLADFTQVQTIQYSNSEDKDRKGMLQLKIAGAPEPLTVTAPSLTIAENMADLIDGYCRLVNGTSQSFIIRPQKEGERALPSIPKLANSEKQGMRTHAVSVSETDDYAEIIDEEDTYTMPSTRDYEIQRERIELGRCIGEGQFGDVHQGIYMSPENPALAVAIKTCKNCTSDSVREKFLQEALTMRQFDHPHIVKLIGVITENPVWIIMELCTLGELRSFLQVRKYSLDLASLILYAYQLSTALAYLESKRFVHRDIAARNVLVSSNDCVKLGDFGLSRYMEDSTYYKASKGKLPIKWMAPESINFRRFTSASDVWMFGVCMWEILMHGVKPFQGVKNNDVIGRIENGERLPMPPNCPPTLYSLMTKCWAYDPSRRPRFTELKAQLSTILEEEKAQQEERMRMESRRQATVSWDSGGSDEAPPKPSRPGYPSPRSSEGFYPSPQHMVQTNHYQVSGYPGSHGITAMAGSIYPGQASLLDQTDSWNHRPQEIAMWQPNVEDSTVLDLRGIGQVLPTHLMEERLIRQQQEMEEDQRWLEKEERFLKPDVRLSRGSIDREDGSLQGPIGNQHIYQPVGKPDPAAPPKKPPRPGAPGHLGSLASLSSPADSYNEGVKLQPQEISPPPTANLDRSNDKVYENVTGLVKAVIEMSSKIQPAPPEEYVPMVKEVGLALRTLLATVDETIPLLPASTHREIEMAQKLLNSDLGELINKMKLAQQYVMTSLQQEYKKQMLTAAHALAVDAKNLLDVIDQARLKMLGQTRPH
# [4] = system: Fibrinogen (Alexa647-labelled); assay: fibrinogen binders on compound microarrays, profiling panel, artefact control for SMM control-protein annotation, biochemical, small-molecule microarray, 635/667 nm fluorescence (AID 1131); conditions: fibrinogen-A647 binding fluorescence, higher = more signal;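 also: z-score merges 667 nm fluorescence with per-spot signal-to-noise over triplicate slides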
# [5] = target: Follistatin (Homo sapiens) (UniProt P19883); assay: follistatin binders on small-molecule microarrays, primary screen, biochemical, small-molecule microarray, 635/667 nm fluorescence (AID 1132); conditions: FST binding, 635 nm fluorescence, higher = more signal
# Sequence of Follistatin (Homo sapiens) (P19883 whole entry, looked up): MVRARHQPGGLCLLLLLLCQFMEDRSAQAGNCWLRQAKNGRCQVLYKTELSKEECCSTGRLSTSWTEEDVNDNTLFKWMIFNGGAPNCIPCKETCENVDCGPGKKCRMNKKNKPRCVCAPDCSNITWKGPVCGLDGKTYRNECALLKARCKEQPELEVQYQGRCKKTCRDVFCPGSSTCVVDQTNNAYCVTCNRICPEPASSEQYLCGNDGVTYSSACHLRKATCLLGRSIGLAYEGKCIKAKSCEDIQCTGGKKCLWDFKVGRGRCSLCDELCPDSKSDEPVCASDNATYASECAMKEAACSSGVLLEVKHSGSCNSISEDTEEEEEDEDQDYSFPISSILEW
# [6] = target: Fibroblast growth factor 2 (Homo sapiens) (UniProt P09038); assay: FGF2 binders on small-molecule microarrays, primary screen, biochemical, small-molecule microarray, 635/667 nm fluorescence (AID 1133); conditions: small-molecule microarray binding, FGF2, fluorescence 635/667; higher = more signal
# Sequence of Fibroblast growth factor 2 (Homo sapiens) (P09038 whole entry, looked up): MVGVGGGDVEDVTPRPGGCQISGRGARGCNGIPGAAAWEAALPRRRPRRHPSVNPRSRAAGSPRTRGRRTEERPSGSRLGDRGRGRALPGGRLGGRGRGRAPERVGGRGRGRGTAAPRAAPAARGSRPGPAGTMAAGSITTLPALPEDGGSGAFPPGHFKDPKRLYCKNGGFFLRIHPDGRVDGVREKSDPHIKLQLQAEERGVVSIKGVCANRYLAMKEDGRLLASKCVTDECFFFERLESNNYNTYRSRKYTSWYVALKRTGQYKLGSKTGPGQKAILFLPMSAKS
# [7] = mitochondrial membrane potential change in A549 cells, profiling panel, cell-based, JC-1 fluorescence, basal, 24 h, 100 nL (AID 1138); conditions: higher = more signal;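 also: A549 lung adenocarcinoma cells under basal conditions with no added stimulus; test concentration not given here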
# Lefty1 = Lefty1 binders on small-molecule microarrays, primary screen, biochemical, small-molecule microarray, 635/667 nm fluorescence (AID 1139); conditions: small-molecule microarray binding, fluorescence 635/667; higher = more signal
# [8] = system: wheat germ agglutinin (Triticum aestivum), Alexa647-labelled; assay: wheat germ agglutinin binders on compound microarrays, profiling panel, artefact control for SMM control-protein annotation, biochemical, small-molecule microarray, 635/667 nm fluorescence (AID 1140); conditions: WGA-A647 binding, 635 nm fluorescence, higher = more signal;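 also: score merges 667 nm feature emission with signal to noise over triplicate slides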
# [9] = target: Luciferin 4-monooxygenase (Photinus pyralis) (UniProt P08659); assay: firefly luciferase enzyme inhibitors, primary screen, biochemical, luminescence, purified enzyme, 2006 set (AID 1141); conditions: SteadyGlo luminescence, 30 min, higher = more signal, called active from +8 up or from −8 down;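 also: cell-free assay with purified firefly luciferase at 100 ng per well in PBS; test concentration not given here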
# Sequence of Luciferin 4-monooxygenase (Photinus pyralis) (P08659 whole entry, looked up): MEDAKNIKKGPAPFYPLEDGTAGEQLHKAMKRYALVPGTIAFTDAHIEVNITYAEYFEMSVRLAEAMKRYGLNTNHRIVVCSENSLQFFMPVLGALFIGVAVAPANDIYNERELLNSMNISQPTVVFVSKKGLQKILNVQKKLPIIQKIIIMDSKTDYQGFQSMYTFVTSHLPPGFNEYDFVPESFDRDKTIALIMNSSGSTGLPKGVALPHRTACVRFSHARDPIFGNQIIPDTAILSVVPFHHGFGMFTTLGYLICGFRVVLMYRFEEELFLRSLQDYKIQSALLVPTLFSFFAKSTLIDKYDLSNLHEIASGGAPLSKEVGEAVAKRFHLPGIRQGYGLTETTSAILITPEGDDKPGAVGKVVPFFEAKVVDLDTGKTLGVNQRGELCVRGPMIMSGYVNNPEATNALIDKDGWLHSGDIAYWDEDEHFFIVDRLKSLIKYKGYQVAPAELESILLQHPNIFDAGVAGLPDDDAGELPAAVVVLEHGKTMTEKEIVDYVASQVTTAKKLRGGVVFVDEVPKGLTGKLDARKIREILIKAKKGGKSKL
# [10] = system: Wnt5a (protein binding on small-molecule microarray); assay: Wnt5a binders on small-molecule microarray, primary screen, biophysical, 635/667 nm fluorescence (AID 1142); conditions: 635 nm fluorescence, higher = more signal;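 also: fluorescence read at 667 nm with signal to noise per printed feature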
# [11] = cell viability in Huh7 cells, primary screen, cytotoxicity control for HCV replication inhibitor project, CellTiter-Glo luminescence, basal, 48 h (AID 1143); conditions: Huh7 HCV replicon, higher = more signal, called active from +8 up or from −8 down;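 also: Huh7 hepatoma cells carrying a hepatitis C replication reporter with no stimulus; test concentration not given here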
# [12] = P. aeruginosa biofilm formation inhibitors, primary screen, PAO1 strain, BacTiter-Glo luminescence, LB-PBS (AID 1144); conditions: 12 h, higher = more signal
# [13] = CREB reporter modulators without forskolin, primary screen, cell-based, PC12, CRE-LacZ reporter, unstimulated (AID 1145); conditions: no forskolin, luminescence, 4.5 h, higher = more signal, called active from +8 up or from −8 down
# [14] = CREB reporter modulators under forskolin, primary screen, cell-based, PC12, CRE-LacZ reporter, forskolin-stimulated (AID 1146); conditions: luminescence, 4.5 h, higher = more signal, called active from +8 up or from −8 down;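 also: PC12 cells with 6xCRE LacZ reporter stimulated by forskolin 10 µM; beta-galactosidase reporter signal reflecting CREB driven transcription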
# [15] = target: Streptavidin (Streptomyces avidinii) (UniProt P22629); assay: streptavidin binders on small-molecule microarray, primary screen, artefact control for SMM compound annotation, biophysical, 635/667 nm fluorescence (AID 1147); conditions: streptavidin binding, higher = more signal;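 also: signal reflects streptavidin binding to arrayed compounds as a control protein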
# Sequence of Streptavidin (Streptomyces avidinii) (P22629 whole entry, looked up): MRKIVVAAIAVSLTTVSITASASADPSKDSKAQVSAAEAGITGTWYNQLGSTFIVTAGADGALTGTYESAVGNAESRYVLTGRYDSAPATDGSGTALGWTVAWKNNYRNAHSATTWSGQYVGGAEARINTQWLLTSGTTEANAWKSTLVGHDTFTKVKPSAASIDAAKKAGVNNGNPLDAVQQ
# [16] = small-molecule binders of probe aInhba, primary screen, biochemical, small-molecule microarray, 635/667 nm fluorescence (AID 1148); conditions: higher = more signal;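 also: score merges 667nm spot fluorescence with signal-to-noise for antibody binding to printed compounds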
# Torsin-1A (Homo sapiens) [17] = target: Torsin-1A (Homo sapiens) (UniProt O14656); assay: torsin A binders from cell lysate, primary screen, small-molecule microarray, wild-type, 635/667 nm (AID 1149); conditions: COS7 hTOR1A-WT lysate, 635 nm fluorescence, higher = more signal
# Sequence of Torsin-1A (Homo sapiens) (O14656 whole entry, looked up): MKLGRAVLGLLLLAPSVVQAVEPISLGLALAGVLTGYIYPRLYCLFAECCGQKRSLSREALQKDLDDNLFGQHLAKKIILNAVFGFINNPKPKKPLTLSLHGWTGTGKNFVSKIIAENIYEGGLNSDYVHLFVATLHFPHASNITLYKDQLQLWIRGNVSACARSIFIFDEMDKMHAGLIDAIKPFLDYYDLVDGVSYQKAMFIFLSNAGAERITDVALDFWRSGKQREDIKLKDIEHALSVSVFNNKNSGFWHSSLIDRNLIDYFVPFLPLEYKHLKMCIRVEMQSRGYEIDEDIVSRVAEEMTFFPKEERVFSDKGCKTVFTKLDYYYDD
# Torsin-1A (Homo sapiens) [18] = target: Torsin-1A (Homo sapiens) (UniProt O14656); assay: small-molecule binders of mutant TOR1A in lysate, primary screen, cell lysate, small-molecule microarray, COS7 lysate, 635/667 nm fluorescence (AID 1150); conditions: COS7 hTOR1A mutant lysate, 635 nm fluorescence, higher = more signal;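 also: score pools 667 nm emission and signal to noise measuring lysate protein binding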
# [19] = system: Sonic hedgehog protein (Shh); assay: small-molecule binders of Shh protein, primary screen, biochemical, small-molecule microarray, 635/667 nm fluorescence (AID 1151); conditions: small-molecule microarray binding, 635 nm fluorescence; higher = more signal;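 also: Shh protein binding to compounds spotted on small-molecule microarray slides; score combines spot fluorescence intensity with signal-to-noise across triplicate slides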
SMILES,composite z-score [1],composite z-score [2],composite z-score [3],composite z-score [4],composite z-score [5],composite z-score [6],z-score [7],composite z-score (Lefty1),composite z-score [8],z-score [9],composite z-score [10],z-score [11],z-score [12],z-score [13],z-score [14],composite z-score [15],composite z-score [16],composite z-score (Torsin-1A (Homo sapiens) [17]),composite z-score (Torsin-1A (Homo sapiens) [18]),composite z-score [19]
COCC(=C=CC[C@@H](O)c1cccc(OCCO)c1)C[C@@H](O)COCc1ccccc1,0.934,1.09,0.112,-0.272,0.941,-0.237,0.806,-0.058,1.34,-2.33 (inactive),0.515,-0.825 (inactive),0.125 (inactive),5.99 (inactive),-0.352 (inactive),0.709,0.825,1.58,2.28,0.436
COC(=O)[C@@]1(Cc2ccc(OC)cc2)[C@H]2c3cc(C(=O)N(C)C)n(Cc4ccsc4Br)c3C[C@H]2CN1C(=O)c1ccccc1,1.74,1.09,0.957,0.862,-0.244,-0.29,0.292,-0.538,0.669,1.05 (inactive),0.286,-0.21 (inactive),0.00572 (inactive),0.597 (inactive),0.217 (inactive),0.705,0.571,-0.0008,0.808,0.105
CC1CC/C=C\[C@H]2OC34C=CCN(c5ccc(Cl)cc5)C(=O)[C@H]3N(CCCO)C(=O)[C@]4(C)C2C(=O)O1 (stereo not given in full),-0.567,-0.796,-0.444,-1.67,-0.6,-1.2,0.58,-0.157,-1.34,-0.0112 (inactive),-0.785,-0.0438 (inactive),1.63 (inactive),0.988 (inactive),0.22 (inactive),-1.02,-0.253,-2.1,-0.989,0.424
NC(=O)NCC#Cc1ccc2c(c1)[C@]1(C(=O)N2)[C@H](C(=O)N2CCCCCCC2)[C@H]2C(=O)O[C@H](c3ccccc3)[C@H](c3ccccc3)N2[C@@H]1c1ccc(O)cc1,0.0328,1.01,0.568,0.879,1.52,1.15,-1.16,0.784,1.15,-0.161 (inactive),0.399,0.33 (inactive),-0.209 (inactive),0.0695 (inactive),-0.745 (inactive),1.05,1.51,0.529,0.676,1.22
C=CC(CO)NC(=O)OCC1c2ccccc2-c2ccccc21 (stereo not given),0.311,0.421,0.476,0.578,0.763,0.415,0.02,0.618,-0.105,-0.409 (inactive),0.237,0.0812 (inactive),0.219 (inactive),1.03 (inactive),0.584 (inactive),0.0333,-0.183,0.743,0.724,0.775
COc1ccc(CCNC(=O)[C@@]2(C)c3ccccc3C(=O)N(Cc3cc(C(F)(F)F)cc(C(F)(F)F)c3)[C@H]2c2ccc(CO)cc2)cc1,0.202,1.07,0.431,-0.0796,1.19,0.491,0.502,0.0292,0.367,-0.868 (inactive),0.024,-5.45 (inactive),0.603 (inactive),1.18 (inactive),-0.896 (inactive),-0.404,-0.102,0.602,1.52,0.198
COC(=O)[C@@]1(Cc2ccc(OC)cc2)[C@H]2c3cc(C(=O)N4CCCC4)n(CCc4ccc(OC)c(Br)c4)c3C[C@H]2CN1C(=O)c1ccccc1,1.66,1.16,0.946,0.406,-0.533,-0.381,0.914,-1.13,0.345,0.626 (inactive),-0.0726,-0.0564 (inactive),0.24 (inactive),0.387 (inactive),0.132 (inactive),0.0687,0.195,0.373,0.57,-0.908
NC(=O)NCC#Cc1ccc2c(c1)[C@]1(C(=O)N2)[C@H](C(=O)Nc2nc3ccccc3s2)[C@H]2C(=O)O[C@H](c3ccccc3)[C@H](c3ccccc3)N2[C@@H]1c1ccc(OCCO)cc1,-0.497,0.094,0.268,-0.3,1.37,0.746,-2.21,-0.276,0.441,-1.96 (inactive),0.262,0.378 (inactive),-1.02 (inactive),0.182 (inactive),-0.199 (inactive),1.11,0.264,-0.657,-0.628,0.287
COCCOC(=O)N1C(=O)[C@@]2(c3cc(C#CCCO)ccc31)[C@H](c1ccccc1OCCO)N1[C@H](c3ccccc3)[C@H](c3ccccc3)OC(=O)[C@H]1[C@@H]2C(=O)N1CCc2cc(OC)c(OC)cc2C1,1.86,1.22,0.405,0.869,1.14,1.25,-0.0868,0.786,0.546,-1.26 (inactive),0.318,-1.07 (inactive),0.609 (inactive),1.72 (inactive),0.385 (inactive),0.321,-0.0448,1.17,1.18,1.2
C=CCC(OC(C)=O)[C@@H]1[C@@H](N(Cc2ccc(-c3cccc(C(F)(F)F)c3)o2)C(=O)Cc2ccc(F)cc2)c2cc(OCCCO)ccc2N1C(=O)c1ccc2ccccc2c1 (stereo not given in full),-0.118,-0.783,-0.192,-1.67,0.426,-0.451,0.637,0.479,-0.486,0.354 (inactive),-0.314,-0.376 (inactive),-0.25 (inactive),0.279 (inactive),0.914 (inactive),-0.488,-0.2,-0.954,-0.244,0.718
